Source: PubChem
A selection: hits, their analogues and other compounds. The true share with any hit is near 19%.
IL1B secr inh = qHTS for Inhibitors of Inflammasome Signaling: IL-1-beta AlphaLISA Primary Screen. THP-1 LPS/ATP IL-1B secretion, AlphaLISA, 16 h; stronger effect = lower value. activity change, % at 57.5 µM. hit rate 4.7% among 360,000. AID 743279, 2014; in the data active = activity change below about -50%; inconclusive = mostly about -30% to -49%
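Secreted IL-1B measured by AlphaLISA bead assay after 16 h compound exposure of THP-1 cells; compounds (final up to 57.5 uM) added 1 h before LPS (250 ng/mL) and ATP (1.25 mM) stimulation; lower signal means less secretion.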
HT1080 IDH1KD tx = qHTS for induction of synthetic lethality in tumor cells producing 2HG: qHTS for the HT-1080-IDH1KD cell line | HT-1080 IDH1 knockdown viability, ATP luminescence, 48 h | Potency, µM (highest dose often 46.1 µM), for the others: at the top dose activity, negative = toxicity, most hits filed as cytotoxic | hit rate 2% among 360,000 | AID 686971, 2013;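 note: potency is the fitted concentration of half-maximal effect; 0% = DMSO wells and -100% = cell-free medium wells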
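HT-1080-IDH1KD cells (IDH1 knocked down), 750/well in RPMI with 5% FBS, treated with compound 48 h at 37 degrees C. Viability by CellTiter-Glo luminescence, normalised to DMSO and no-cell wells; concentration-response curves classed.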
TDP1 cell CPT = qHTS for Inhibitors of human tyrosyl-DNA phosphodiesterase 1 (TDP1): qHTS in cells in presence of CPT | hit rate 12% among 420,000 | AID 686979, 2013 | Potency, µM (highest dose often 46.2 µM), inactives show at the top dose activity change, negative = growth inhibition, actives largely listed as inhibitors | chicken DT40 Tdp1-/-;hTDP1 cells + 20 nM CPT, ATP luminescence, 48 h; note: potency is the fitted concentration of half-maximal effect; nearly all actives have a fitted effect of over 55% in size
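Chicken DT40 Tdp1-/- cells stably complemented with human TDP1 were seeded at 400 cells/well in medium containing 20 nM camptothecin, exposed to pin-transferred compounds, and grown at 37 °C for at least 48 hr. Viability was read as ATP luminescence.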
DT40 TDP1 no CPT = qHTS for Inhibitors of human tyrosyl-DNA phosphodiesterase 1 (TDP1): qHTS in cells in absence of CPT; DT40 Tdp1-/- hTDP1 cells, no CPT, ATP luminescence, 48 h; Potency, µM (titrated, usually from 46.2 µM), for the others: at the top dose activity change, negative = growth inhibition, hits mostly inhibitors; hit rate 15% among 420,000; note: potency is the fitted concentration of half-maximal effect; nearly all actives have a fitted effect of over 55% in size
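Cells were dispensed at 400 per well, compounds added by pin tool, plates incubated ≥48 hr at 37 °C, then CellTiter-Glo added for 30 min at room temperature before luminescence reading. Line: DT40 Tdp1-/- complemented with hTDP1; camptothecin omitted.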
HT1080NT lethal = qHTS for induction of synthetic lethality in tumor cells producing 2HG: qHTS for the HT-1080-NT fibrosarcoma cell line | HT-1080-NT fibrosarcoma viability, CellTiter-Glo ATP luminescence, 48 h | AID 686970, 2013 | Potency, µM (top dose mostly 46.1 µM), for the others: top-dose activity, negative = less viability, hits mostly cytotoxic | hit rate 1.6% among 360,000;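 note: NT is the 2HG producing partner of a matched IDH1 knockdown line; potency is the fitted concentration of half-maximal effect; 0% = DMSO-treated cells and -100% = media-only wells without cells; nearly all actives have a fitted effect of over 55% in size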
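Read-out is CellTiter-Glo luminescence after 10 minutes at room temperature, following 48 hours' compound treatment of HT-1080-NT cells (750 cells/well, RPMI, 5% FBS, 37 degrees C).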
uPA surface inh = qHTS for Inhibitors of Cell Surface uPA Generation; cell surface uPA generation assay, qHTS; Potency, µM (highest dose often 38.3 µM), inactives show at the highest dose activity change, negative = inhibition, usual class: inhibitors; hit rate 0.31% among 330,000; AID 540303, 2011; active = well fitted inhibition curve with a large enough effect; inconclusive = small, poorly fitted or top-dose-only effect; inactive = no such curve, though single readings can be large or run the other way; tested in mouse RAW 264.7 cells; note: potency is the fitted concentration of half-maximal effect; nearly all actives have a fitted effect of over 55% in size
Active calls of the source: *; u = inconclusive; x = not tested or not shown; [ ] = another dose, or the depositor's remark. Unless noted, calls come from the whole dose curve; as a rule, active = well fitted curve in the direction sought with a large enough effect; inconclusive = small, poorly fitted or top-dose-only effect, or another doubt; inactive = no such curve, though single readings can be large; an effect the other way counts as inactive or inconclusive. Unless noted, % is set by controls: 0 for no effect and ±100 for the full control effect.

SMILES | IL1B secr inh | HT1080 IDH1KD tx | TDP1 cell CPT | DT40 TDP1 no CPT | HT1080NT lethal | uPA surface inh
O=C(NNC(=S)NC(=O)c1cccnc1)c1ccc(Cl)cc1 | 38 | u | 23µM* | 15µM* | -30% | -2%
CN(C)c1ccc(CNC(=O)c2ccc3nc(Cc4ccccc4)oc3c2)cc1 | x | x | u | 21µM* | x | x
Cc1ccc(-n2nc(C(=O)Nc3ccc(F)cc3F)c3c4ccccc4n(C)c3c2=O)cc1 | x | x | -7% | 9% | x | x
CCN(CC)C(=O)C1CCN(c2ncnc3c2cnn3-c2ccc(C)cc2C)CC1 | -13 | -2% | u | 21µM* | -11% | 0%
Cc1ccc(C(=O)N2CCCCC2)cc1S(=O)(=O)N1CCOCC1 | 0 | 3% | -5% | 2% | 3% | 5%
COc1ccccc1NC(=O)Cn1c(=O)n(Cc2ccco2)c(=O)c2oc3ccccc3c21 | x | x | u | 15µM* | x | x
Cc1ccc(NC(=S)N(CCN2CCCCC2)Cc2ccco2)cc1Cl | -98* | u | u | u | u | 9%
COc1ccc(-c2nn3c(-c4cc(-c5ccccc5)n[nH]4)nnc3s2)cc1 | x | x | 3.5µM* | 2.8µM* | x | x
CCCN1CCN(c2nnc(-n3cccc3C(=O)Nc3ccccc3C(F)(F)F)s2)CC1 | x | x | 21µM* | 21µM* | x | x
COc1cccc(NC(=O)C(=O)NCCc2csc(-c3ccc(C(F)(F)F)cc3)n2)c1 | x | x | u | -28% | x | x
CNC(=O)c1c(NC(=O)CS(=O)(=O)c2ccccc2)sc(C)c1C | -17 | -4% | -9% | -28% | 3% | -11%
CC1CC(Nc2ccccc2)c2ccccc2N1C(=O)c1cccnc1 (stereo not drawn) | 0 | u | 9.2µM* | 4.6µM* | u | -5%
O=C1/C(=C/c2cccc(O)c2)SC(=S)N1CC1CCCO1 (stereo not drawn) | u | -2% | u | u | -5% | 0%
Cc1ccc(C)c(C(=O)CSc2nc3cc(C(=O)NC4CCCC4)ccc3c(=O)n2CC2CCCO2)c1 (stereo not drawn) | x | x | 18µM* | 8.2µM* | x | x
COc1ccc(-c2noc(CSc3nnc(-c4ccncc4)n3-c3ccc(C)cc3)n2)cc1OC | x | x | 16µM* | -51% | x | x
CNc1nc(Nc2ccc(C(C)=O)cc2)nc(OC(C(F)(F)F)C(F)(F)F)n1 | -58* | -23% | u | 23µM* | -14% | -4%
CCC(=O)c1ccc(OCCn2cnc3ccccc32)cc1 | -1 | -5% | -23% | u | -8% | -9%
O=C(N/N=C/c1ccccc1Cl)c1[nH]c2ccc(Br)cc2c1-c1ccccc1 | 56 | 0.46µM* | 1.3µM* | 0.65µM* | 0.52µM* | -11%
Cc1cc(C)c(OCCNCc2ccccc2)c(C)c1 | -54* | -30% | u | u | -17% | 0%
